Laboratory results reported in PubChem BioAssay (EPA / NIEHS).
The source made the active and inactive calls. The calls were made as follows: active = hit-call score of the fitted dose curve at least 0.9, where 1 is the maximum; inactive = score below 0.9.

Experiments:
Conditions in all cases: mRNA level, 48 h; actives raise or lower the signal
[1] = read-out: Apoptosis regulator Bcl-2 (Homo sapiens) (UniProt P10415); assay: LTEA_HepaRG_BCL2: Life Technologies and Expression Analysis (LTEA) Assay for Bcl-2 gene using HepaRG (AID 2283475)
Method in brief: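 Each chemical was tested in duplicate on HepaRG cultures held in serum-free induction medium for 48 h, highest concentration 100 uM with half-log dilutions. Transcript levels came from multiplexed qRT-PCR, normalised to housekeeping genes; activity was scored in either direction relative to DMSO.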

[2] = read-out: Bcl-2 (BID) gene, BID (gene 637); assay: LTEA_HepaRG_BID: Life Technologies and Expression Analysis (LTEA) Assay for Bcl-2 (BID) gene using HepaRG (AID 2283476)
Method in brief: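 Assay used HepaRG hepatic cells treated 48 h in serum-free medium with half-log dilutions from 100 uM. Endpoint: BID mRNA, qRT-PCR, normalized to ACTB/GAPDH/POLR2A.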

Caspase-3 (Homo sapiens) = Caspase-3 (Homo sapiens) (UniProt P42574); assay: LTEA_HepaRG_CASP3: Life Technologies and Expression Analysis (LTEA) Assay for cysteine-aspartic acid protease (CASP3) using HepaRG (AID 2283477)
Sequence of Caspase-3 (Homo sapiens) (P42574 whole entry, looked up): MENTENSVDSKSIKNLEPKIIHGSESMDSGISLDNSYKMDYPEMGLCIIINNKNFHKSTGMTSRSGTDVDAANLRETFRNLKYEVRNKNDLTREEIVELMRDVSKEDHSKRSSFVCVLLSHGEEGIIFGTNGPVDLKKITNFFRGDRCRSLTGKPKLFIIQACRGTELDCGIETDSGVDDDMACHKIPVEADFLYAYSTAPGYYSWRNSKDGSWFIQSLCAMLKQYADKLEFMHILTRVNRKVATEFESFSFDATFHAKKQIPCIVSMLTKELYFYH
Method in brief: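 Differentiated HepaRG cells, plated 48 h, were treated in duplicate in serum-free induction medium for 48 h with eight half-log concentrations up to 100 uM in 0.5% DMSO. CASP3 mRNA measured by qRT-PCR, normalized to ACTB, GAPDH, POLR2A.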

[3] = read-out: Cytochrome P450 (CYP24A1), CYP24A1 (gene 1591); assay: LTEA_HepaRG_CYP24A1: Life Technologies and Expression Analysis (LTEA) Assay for Cytochrome P450 (CYP24A1) using HepaRG (AID 2283478)
Method in brief: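 HepaRG cells plated 48 h, then exposed in duplicate in serum-free induction medium for 48 h to 8-point half-log series from 100 uM in 0.5% DMSO. CYP24A1 mRNA by Fluidigm qRT-PCR, normalized to ACTB, GAPDH, POLR2A; bidirectional fit versus DMSO.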

[4] = read-out: Cytochrome P450 (CYP1A2), CYP1A2 (gene 1544); assay: LTEA_HepaRG_CYP1A2: Life Technologies and Expression Analysis (LTEA) Assay for Cytochrome P450 (CYP1A2) using HepaRG (AID 2283479)
Method in brief: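 Differentiated human HepaRG cells in serum-free induction medium exposed 48 hours in duplicate to 8 half-log concentrations from 100 uM, 0.5% DMSO. CYP1A2 mRNA quantified by qRT-PCR, normalized to ACTB, GAPDH and POLR2A; bidirectional fitting versus DMSO.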

[5] = read-out: cysteine-aspartic acid protease (CASP8), CASP8 (gene 841); assay: LTEA_HepaRG_CASP8: Life Technologies and Expression Analysis (LTEA) Assay for cysteine-aspartic acid protease (CASP8) using HepaRG (AID 2283480)
Method in brief: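 qRT-PCR readout of CASP8 mRNA, normalized to three housekeeping genes, after 48 h chemical exposure of HepaRG cells; 8-point half-log series, top 100 uM, 0.5% DMSO vehicle. Bidirectional curve fitting against DMSO baseline.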

[6] = read-out: Cytochrome P450 (CYP2B6), CYP2B6 (gene 1555); assay: LTEA_HepaRG_CYP2B6: Life Technologies and Expression Analysis (LTEA) Assay for Cytochrome P450 (CYP2B6) using HepaRG (AID 2283481)
Method in brief: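 Differentiated human HepaRG cells in serum-free induction medium, dosed in duplicate for 48 h over 8 half-log concentrations topping at 100 uM (0.5% DMSO). CYP2B6 mRNA measured by TaqMan qRT-PCR, normalized to ACTB, GAPDH, POLR2A; bidirectional fit versus DMSO.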

[7] = read-out: Cytochrome P450 2C19 (Homo sapiens) (UniProt P33261); assay: LTEA_HepaRG_CYP2C19: Life Technologies and Expression Analysis (LTEA) Assay for CYP2C19 using HepaRG (AID 2283482)
Method in brief: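 Differentiated HepaRG cells in serum-free induction medium exposed 48 h in duplicate, 8 concentrations from 100 uM by half-log steps in 0.5% DMSO. CYP2C19 mRNA measured by TaqMan qRT-PCR, normalized to ACTB, GAPDH, POLR2A. Bidirectional fit versus DMSO.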

CYP2C8 (gene 1558) = assay: LTEA_HepaRG_CYP2C8: Life Technologies and Expression Analysis (LTEA) Assay for CYP2C8 using HepaRG (AID 2283483)
Method in brief: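 HepaRG (human liver line), 48 h chemical exposure, 8-pt half-log series from 100 uM, 0.5% DMSO vehicle. Readout: CYP2C8 transcript by qRT-PCR, housekeeping-normalized. Bidirectional fit vs DMSO baseline.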

CYP2C9 (gene 1559) = assay: LTEA_HepaRG_CYP2C9: Life Technologies and Expression Analysis (LTEA) Assay for CYP2C9 using HepaRG (AID 2283484)
Method in brief: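 HepaRG, 48 h dosing, 8-pt half-log series, top 100 uM, 0.5% DMSO vehicle. Read-out: CYP2C9 transcript by TaqMan qRT-PCR, housekeeping-normalized (ACTB/GAPDH/POLR2A). Gain or loss fitted vs DMSO baseline.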

CYP2E1 (gene 1571) = assay: LTEA_HepaRG_CYP2E1: Life Technologies and Expression Analysis (LTEA) Assay for CYP2E1 using HepaRG (AID 2283485)
Method in brief: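 Assay uses 48 h exposure of HepaRG hepatic cells, eight concentrations to 100 uM. Expression of CYP2E1 is quantified by TaqMan qRT-PCR with ACTB, GAPDH and POLR2A normalization; curves fitted in both directions relative to vehicle.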

CYP4A11 (gene 1579) = assay: LTEA_HepaRG_CYP4A11: Life Technologies and Expression Analysis (LTEA) Assay for CYP4A11 using HepaRG (AID 2283486)
Method in brief: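 Differentiated HepaRG cells, 48 h after plating, exposed in duplicate for 48 h to 8 half-log concentrations up to 100 uM in 0.5% DMSO in serum-free induction medium. CYP4A11 mRNA measured by TaqMan qRT-PCR, normalized to ACTB, GAPDH and POLR2A.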

[8] = read-out: DNA damage-inducible transcript 3 (DDIT3), DDIT3 (gene 1649); assay: LTEA_HepaRG_DDIT3: Life Technologies and Expression Analysis (LTEA) Assay for DNA damage-inducible transcript 3 (DDIT3) using HepaRG (AID 2283488)
Method in brief: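 Eight-point concentration-response (100 uM highest, half-log dilutions) in HepaRG, 48 h, duplicate wells. Endpoint: qRT-PCR mRNA, normalized (ACTB, GAPDH, POLR2A), bidirectional fitting with DMSO as baseline.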

[9] = read-out: Early growth response protein 1 (EGR1) transcription factor, EGR1 (gene 1958); assay: LTEA_HepaRG_EGR1: Life Technologies and Expression Analysis (LTEA) Assay for Early growth response protein 1 (EGR1) transcription factor using HepaRG (AID 2283490)
Method in brief: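 HepaRG, 48 h exposure, 8-pt half-log series from 100 uM, 0.5% DMSO vehicle; EGR1 transcript by TaqMan qRT-PCR (Fluidigm array), housekeeping-normalized; bidirectional fit relative to DMSO baseline.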

[10] = read-out: Ezrin (EZR), EZR (gene 7430); assay: LTEA_HepaRG_EZR: Life Technologies and Expression Analysis (LTEA) Assay for Ezrin (EZR) using HepaRG (AID 2283491)
Method in brief: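 Gain or loss of EZR mRNA is scored relative to 0.5% DMSO in human HepaRG cultures treated 48 h with test chemicals in duplicate, eight half-log concentrations from 100 uM.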

[11] = read-out: Cytochrome P450 3A7 (Homo sapiens) (UniProt P24462); assay: LTEA_HepaRG_CYP3A7: Life Technologies and Expression Analysis (LTEA) Assay for CYP3A7 using HepaRG (AID 2283492)
Method in brief: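 Differentiated HepaRG cells in serum-free induction medium exposed 48 h in duplicate to 8-point half-log series from 100 uM top in 0.5% DMSO. CYP3A7 mRNA by qRT-PCR, normalized to ACTB/GAPDH/POLR2A, bidirectional fit versus DMSO.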

CYP3A5 (gene 1577) = assay: LTEA_HepaRG_CYP3A5: Life Technologies and Expression Analysis (LTEA) Assay for CYP3A5 using HepaRG (AID 2283493)
Method in brief: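 Readout was CYP3A5 mRNA by qRT-PCR. HepaRG cultures were exposed for 48 h in serum-free induction medium to chemicals at up to 100 uM, and responses were fitted in both directions relative to DMSO vehicle.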

[12] = read-out: Fatty Acid-Binding Protein 1 (FABP1), FABP1 (gene 2168); assay: LTEA_HepaRG_FABP1: Life Technologies and Expression Analysis (LTEA) Assay for Fatty Acid-Binding Protein 1 (FABP1) using HepaRG (AID 2283494)
Method in brief: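 qRT-PCR readout of FABP1 transcript (normalized to three housekeeping genes) after 48 h chemical exposure of HepaRG cells; eight concentrations, half-log steps, max 100 uM, 0.5% DMSO vehicle; gain or loss fitted relative to DMSO baseline.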

[13] = read-out: Pro-epidermal growth factor (Homo sapiens) (UniProt P01133); assay: LTEA_HepaRG_EGF: Life Technologies and Expression Analysis (LTEA) Assay for Epidermal growth factor (EGF) using HepaRG (AID 2283489)
Method in brief: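 HepaRG cells (~100,000/well, 48 h pre-culture) exposed in duplicate for 48 h in serum-free induction medium to 8 half-log concentrations up to 100 uM in 0.5% DMSO. EGF mRNA by qRT-PCR, normalized to ACTB/GAPDH/POLR2A; bidirectional fit versus DMSO.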

Measured: AC50

Sequence of Apoptosis regulator Bcl-2 (Homo sapiens) (P10415 whole entry, looked up): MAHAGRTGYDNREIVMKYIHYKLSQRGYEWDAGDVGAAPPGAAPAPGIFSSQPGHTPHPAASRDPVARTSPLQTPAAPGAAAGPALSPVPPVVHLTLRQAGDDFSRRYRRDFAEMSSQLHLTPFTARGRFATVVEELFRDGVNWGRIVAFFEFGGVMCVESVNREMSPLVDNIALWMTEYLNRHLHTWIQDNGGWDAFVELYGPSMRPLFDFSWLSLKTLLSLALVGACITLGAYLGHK
Sequence of Cytochrome P450 3A7 (Homo sapiens) (P24462 whole entry, looked up): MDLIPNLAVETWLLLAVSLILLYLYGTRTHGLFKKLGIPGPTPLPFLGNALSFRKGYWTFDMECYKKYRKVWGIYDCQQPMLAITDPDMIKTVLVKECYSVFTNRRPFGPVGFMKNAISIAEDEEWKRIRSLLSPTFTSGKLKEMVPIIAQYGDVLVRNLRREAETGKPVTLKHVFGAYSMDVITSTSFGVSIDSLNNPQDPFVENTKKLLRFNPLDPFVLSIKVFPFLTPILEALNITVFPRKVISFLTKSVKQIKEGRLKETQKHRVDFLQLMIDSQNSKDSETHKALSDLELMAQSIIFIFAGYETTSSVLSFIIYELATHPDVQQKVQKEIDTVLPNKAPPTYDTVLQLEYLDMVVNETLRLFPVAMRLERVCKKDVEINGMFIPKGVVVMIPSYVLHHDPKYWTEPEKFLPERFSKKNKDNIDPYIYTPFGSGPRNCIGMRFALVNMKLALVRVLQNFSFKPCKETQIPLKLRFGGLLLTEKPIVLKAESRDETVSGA
Sequence of Cytochrome P450 2C19 (Homo sapiens) (P33261 whole entry, looked up): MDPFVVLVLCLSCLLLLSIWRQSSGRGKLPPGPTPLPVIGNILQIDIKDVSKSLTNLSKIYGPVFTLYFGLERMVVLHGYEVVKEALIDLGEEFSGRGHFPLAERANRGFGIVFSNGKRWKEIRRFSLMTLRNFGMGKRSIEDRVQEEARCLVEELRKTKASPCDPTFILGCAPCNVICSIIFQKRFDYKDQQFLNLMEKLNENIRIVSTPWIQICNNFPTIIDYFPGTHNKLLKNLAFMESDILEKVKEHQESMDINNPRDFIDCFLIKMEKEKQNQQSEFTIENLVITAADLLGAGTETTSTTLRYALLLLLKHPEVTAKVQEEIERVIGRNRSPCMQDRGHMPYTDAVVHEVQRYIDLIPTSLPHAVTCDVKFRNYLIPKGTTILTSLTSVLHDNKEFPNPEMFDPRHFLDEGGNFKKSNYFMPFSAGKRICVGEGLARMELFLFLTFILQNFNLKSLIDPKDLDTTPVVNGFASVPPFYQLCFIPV

COCCO
inactive: [1] | [2] | Caspase-3 (Homo sapiens) | [3] | [4] | [5] | [6] | [7] | CYP2C8 (gene 1558) | CYP2C9 (gene 1559) | CYP2E1 (gene 1571) | CYP4A11 (gene 1579) | [8] | [9] | [10] | [11] | CYP3A5 (gene 1577) | [12]

O=C(O)C1(C(=O)Nc2ccc(Cl)cc2Cl)CC1
active: Caspase-3 (Homo sapiens) 28.4 µM | [6] 66.9 µM | [7] 76.5 µM | CYP2C8 (gene 1558) 82.6 µM | CYP2C9 (gene 1559) 71.9 µM | CYP2E1 (gene 1571) 63.5 µM | CYP4A11 (gene 1579) 84.8 µM | [13] 31.6 µM | [9] 50 µM | [11] 91 µM | [12] 77.5 µM
inactive: [1] | [2] | [3] | [4] | [5] | [8] | [10] | CYP3A5 (gene 1577)

CCCOC(=O)NCCCN(C)C
inactive: [1] | [2] | Caspase-3 (Homo sapiens) | [3] | [4] | [5] | [6] | [7] | CYP2C8 (gene 1558) | CYP2C9 (gene 1559) | CYP2E1 (gene 1571) | CYP4A11 (gene 1579) | [8] | [13] | [9] | [10] | [11] | CYP3A5 (gene 1577) | [12]

C#CCOC(=O)[C@@H](C)Oc1ccc(Oc2ncc(Cl)cc2F)cc1
active: CYP4A11 (gene 1579) 19 µM | [11] 50 µM | [12] 64.4 µM
inactive: [1] | [2] | Caspase-3 (Homo sapiens) | [3] | [4] | [5] | [6] | [7] | CYP2C8 (gene 1558) | CYP2C9 (gene 1559) | CYP2E1 (gene 1571) | [8] | [13] | [9] | [10] | CYP3A5 (gene 1577)

CC(=O)[C@H]1CC[C@H]2[C@@H]3CCC4=CC(=O)CC[C@]4(C)[C@H]3CC[C@]12C
inactive: [2] | Caspase-3 (Homo sapiens) | [3] | [10]
active: [1] 23 µM | [4] 25.4 µM | [5] 82.2 µM | [6] 32.6 µM | [7] 39.6 µM | CYP2C8 (gene 1558) 37.2 µM | CYP2C9 (gene 1559) 38.5 µM | CYP2E1 (gene 1571) 25.7 µM | CYP4A11 (gene 1579) 31.1 µM | [8] 27.2 µM | [13] 82 µM | [9] 50 µM | [11] 30.1 µM | CYP3A5 (gene 1577) 84.6 µM | [12] 35.8 µM

CCCCCCC(C)OC(=O)COc1nc(F)c(Cl)c(N)c1Cl (configuration not stated)
inactive: [1] | [2] | Caspase-3 (Homo sapiens) | [3] | [4] | [5] | [7] | CYP2C8 (gene 1558) | CYP2E1 (gene 1571) | CYP4A11 (gene 1579) | [8] | [13] | [9] | [10] | [11] | CYP3A5 (gene 1577) | [12]
active: [6] 50 µM
